Among the data in PubChem BioAssay (EPA / NIEHS) are outcome and AC50 values, retold here.

SMILES strings stand for the structures. Inconclusive results are not listed. Activity calls are given as the source filed them. How the source made its calls: active means hit-call score of the fitted dose curve at least 0.9, where 1 is the maximum; inconclusive means response in the unintended direction; inactive means score below 0.9.

The target of this experiment is Bile acid receptor (Homo sapiens) (UniProt Q96RI1). The experiment in a line: ATG_FXR_TRANS: Attagene TRANS-FACTORIAL HepG2 Assay for Farnesoid X Receptor (FXR) (AID 2282979).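 Further: hits raise reporter mRNA above DMSO so AC50 marks FXR activation.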 The settings on record: HepG2 Attagene TRANS FXR-GAL4 reporter transcription. On the procedure: ATG_TRANS is a cell-based, multiplexed-readout assay that uses HepG2, a human liver cell line, with measurements taken at 24 hours after chemical dosing in a 24-well plate.ATG_FXR_TRANS is one of 30 assay component(s) measured or calculated from the ATG_TRANS assay. It is designed to make measurements of mRNA induction, a form of inducible reporter, as detected with fluorescence intensity signals by Reverse transcription polymerase chain reaction (RT-PCR) and Capillary electrophoresis technology.Data from the assay component ATG_FXR_TRANS was analyzed into 1 assay endpoint. This assay endpoint, ATG_FXR_TRANS, was analyzed in the positive analysis fitting direction relative to DMSO as the negative control and baseline of activity. Using a type of inducible reporter, measures of mRNA for gain-of-signal activity can be used to understand the reporter gene at the transcription factor-level as they relate to the gene NR1H4. Furthermore, this assay endpoint can be referred to as a primary readout, because this assay has produced multiple assay endpoints where this one serves a reporter gene function. To generalize the intended target to other relatable targets, this assay endpoint is annotated to the nuclear receptor intended target family, where the subfamily is non-steroidal.
Bile acid receptor (Homo sapiens), sequence (Q96RI1 whole entry, looked up, the tested form may be a part): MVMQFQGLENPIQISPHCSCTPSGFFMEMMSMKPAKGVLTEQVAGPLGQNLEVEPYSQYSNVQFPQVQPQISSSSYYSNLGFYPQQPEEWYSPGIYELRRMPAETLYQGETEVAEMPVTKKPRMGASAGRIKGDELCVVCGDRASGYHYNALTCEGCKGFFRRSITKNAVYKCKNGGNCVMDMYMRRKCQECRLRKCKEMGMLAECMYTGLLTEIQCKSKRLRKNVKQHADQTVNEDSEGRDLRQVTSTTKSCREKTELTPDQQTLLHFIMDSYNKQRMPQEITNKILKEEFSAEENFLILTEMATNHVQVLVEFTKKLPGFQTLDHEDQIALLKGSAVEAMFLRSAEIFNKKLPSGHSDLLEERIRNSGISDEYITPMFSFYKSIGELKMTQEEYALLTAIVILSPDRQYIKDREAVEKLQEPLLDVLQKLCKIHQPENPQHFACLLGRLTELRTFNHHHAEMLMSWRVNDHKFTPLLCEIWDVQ
Human liver HepG2 cells are transiently transfected with multiple reporter transcription units (MRTUs) in 6-well plates using FuGene 6 reagent (Roche; 3 ml FuGene/1 mg DNA). The MRTU constructs are regulated by a cis-regulating element (promoter). […] A major difference between the CIS and TRANS system is that in CIS activities of endogenous TFs are measured, whereas the TRANS assay evaluates changes in activities of exogenous, chimeric NR-Gal4 proteins. […] At the end of 24 hour incubation, total RNA was isolated using TriZol reagent (Invitrogen). The isolated RNA is then reverse-transcribed using oligo(dT) primer and Mo-MLV reverse transcriptase (Invitrogen) with DNAse I (Ambion) treatment for 30 min. The one-tenth of the produced cDNA was amplified by PCR using Taq DNA polymerase (Invitrogen) and two reporter sequence-specific primers. The PCR products were fluorescently labeled by primer extension with 6-arboxyfluorescein (6-FAM) 5'-labeled reporter sequence-specific primer (2 min at 95 C, 20 s at 68 C and 10 min at 72 C) and these products were digested with 5U of HpaI (New England Biolabs) for 2h at 37 C. The fragments were purified using Qiaquick PCR columns (Qiagen), analyzed on an ABI 3130xL genetic analyzer (Applied Biosystems) with peak positions identified by using a set of X-rhodamine (ROX)-labeled MapMarker1000 molecular weight standards (BioVentures). The raw capillary electrophoresis data was processed using Attagraph software (Attagene).
Consider `O=C1CCCCCN1SSN1CCCCCC1=O`, for which the call was inactive.
Same read-out and setting: for `O=C(C(Cl)Cl)N1CCOC12CCCCC2` the value was “inactive”.
On the same count and under the same terms, with `Nc1cccc(C(F)(F)F)c1` the entry was “inactive”.
Still for that read-out and setting: for `CCOC(=O)CC` the value was “inactive”; for `Cc1ccc(C2OC[C@@H]3OC(c4ccc(C)cc4)O[C@H]([C@H](O)CO)[C@@H]3O2)cc1` (stereo not given in full), “inactive”.
On to `NC(=O)N=NC(N)=O`, for which the outcome was inactive.
Same read-out and setting: for `O=S(=O)(O)c1ccccc1C=Cc1ccc(-c2ccc(C=Cc3ccccc3S(=O)(=O)O)cc2)cc1` the value was “inactive”; for `Oc1ccc(Cl)cc1Cc1cc(Cl)ccc1O`, “inactive”; for `Cc1oncc1C(=O)Nc1ccc(C(F)(F)F)cc1`, “inactive”.
On the same count and under the same terms, for `CCCCCCCC/C=C\CCCCCCCC(=O)O` the value was “inactive”.
Regarding `O=P(O)(O)Oc1ccccc1`, the call was inactive.
On the same count and under the same terms, for `O=C(Cl)c1cc(C(=O)Cl)cc(C(=O)Cl)c1` the value was “inactive”; for `CCN(CCO)c1cccc(C)c1`, “inactive”; for `CC1=Nc2ccc3ccccc3c2C1(C)C`, “inactive”.
The same measure, in the same setting: for `CC(C)COC(=O)C=Cc1ccccc1` the value was “inactive”; for `O=c1n(CCO)c(=O)n(CCO)c(=O)n1CCO`, “inactive”.
The AC50 is the midpoint of the concentration-response curve, whichever way the signal moves. Consider `O=C1Nc2ccccc2C1(c1ccc(O)cc1)c1ccc(O)cc1`, for which the half-maximal activity concentration (AC50) was 10.5 µM (active).
In the case of `CC=CCO`, the compound was classed as inactive.
`CCCCC(CC)CCC(CC(C)C)OS(=O)(=O)O` (stereo not given): the call was inactive.
The same measure, in the same setting: for `O=C(Nc1cccc(C(F)(F)F)c1)c1cc(Br)cc(Br)c1O` the value was “inactive”; for `Cn1c(=O)[nH]c2ncn(C)c2c1=O`, “inactive”; for `CC1=NN(c2cc(S(=O)(=O)O)ccc2Cl)C(=O)C1N=Nc1ccccc1` (stereo not given), “inactive”.
The same measure, in the same setting: for `CCCCCCCCCCC=CC#N` the value was “inactive”.
Same read-out and setting: for `CCCCNc1ccc(NCCCC)c2c1C(=O)c1ccccc1C2=O` the value was “inactive”.
As to `CCCCCCC(O)CO` (stereo not given), the compound was called inactive.
On the same count and under the same terms, with `Cc1ccc(OC(=O)CC(C)C)cc1` the entry was “inactive”.
In the case of `CCOC(F)(F)C(F)(F)C(F)(F)C(F)(F)F`, the result was inactive.
The same measure, in the same setting: for `O=C1CCCCCCCCCCCCCCCO1` the value was “inactive”; for `Nc1ccc(Cl)cc1Cl`, “inactive”; for `CC(=O)c1ccc[nH]1`, “inactive”.
As for `CCCCCCCCCCc1ccccc1`, the call was inactive.
On the same count and under the same terms, with `C=COCCCC` the entry was “inactive”.
On the same count and under the same terms, with `CC/C=C\C/C=C\C/C=C\CCCCCCCC(=O)O` the entry was “inactive”; with `CC[C@H]1OC(=O)[C@H](C)[C@@H](O[C@H]2C[C@@](C)(OC)[C@@H](O)[C@H](C)O2)[C@H](C)[C@@H](O[C@@H]2O[C@H](C)C[C@H](N(C)C)[C@H]2O)[C@](C)(O)C[C@@H](C)C(=NOCOCCOC)[C@H](C)[C@@H](O)[C@]1(C)O`, “inactive”.
The same measure, in the same setting: for `C=C(C)C(=O)OCC(C)C` the value was “inactive”.
In the case of `CCC(Cc1ccccc1)(C(=O)c1ccc(N2CCOCC2)cc1)N(C)C` (stereo not given), the call was inactive.
Same read-out and setting: for `Nc1ccc(N)c(Cl)c1` the value was “inactive”; for `O=C(O)CC(C(=O)O)C(CC(=O)O)C(=O)O` (stereo not given), “inactive”; for `O=C1OC(=O)c2cc(Oc3ccc4c(c3)C(=O)OC4=O)ccc21`, “inactive”.
As for `CC(=O)[C@@]1(O)CC[C@H]2[C@@H]3C[C@H](C)C4=CC(=O)C=C[C@]4(C)[C@@]3(F)[C@@H](O)C[C@@]21C`, the outcome was inactive.
